Legend:
Format in all cases: functional
[1] = system: Plasmodium falciparum; assay: GSK_TCMDC: Inhibition of Plasmodium falciparum 3D7 in whole red blood cells, using parasite LDH activity as an index of growth. Test compounds present at 2uM
[2] = system: Plasmodium falciparum; assay: GSK_TCMDC: Inhibition of Plasmodium falciparum Dd2 in whole red blood cells, using parasite LDH activity as an index of growth. Test compounds present at 2uM
[3] = system: HepG2; assay: GSK_TCMDC: Percent inhibition of human HepG2 cell line. Test compounds present at 10uM.

Compound	Inhibition [1]	Inhibition [2]	Inhibition [3]
O=S(=O)(c1cc2ccccc2s1)N(CCC(O)(C(F)(F)F)C(F)(F)F)Cc1cccc(O)c1	100%	99%	0%
O=C(Nc1ccc(Cn2ncc(N3CCCNCC3)c(Cl)c2=O)cc1)Nc1cccc(C(F)(F)F)c1.O=C(O)C(F)(F)F	100%	30%	20%
COc1cc2nccc(Nc3ccc(OCc4ccccc4)cc3)c2cc1OC	100%	99%	35%
Br.CCCCCCCCn1ccc(=N)cc1	91%	84%	49%
COc1ccc(NC(=O)CCNc2cc(C)nc(Nc3ccccc3)n2)cc1.O=C(O)C(F)(F)F	92%	15%	0%
CCOc1ccc2[nH]c(C)cc(=NN=Cc3cccc(C)n3)c2c1	99%	73%	6%
CC(C)CNCc1ccc(-c2cccc(CN(CCCN3CCN(C)CC3)C(=O)/C=C/c3ccccc3)c2)cc1.O=C(O)C(F)(F)F	95%	93%	43%
Cc1cccn2c(=O)c3cc(C(=O)NCCN4CCOCC4)c(=N)n(CCc4ccccc4)c3nc12	100%	85%	13%
Cc1cc(N2CC=CCC2)nc(NC(=N)Nc2ccc(Cl)cc2)n1	100%	78%	0%
CCCC[C@H](NC(=O)O[C@H](COc1ccc(OCc2ccccc2)cc1)C(C)(C)C)C(=O)C(=O)Nc1cc[nH]n1	88%	71%	21%
O=C(O)C(F)(F)F.c1cc(CN2CCN(c3ccncc3)CC2)cc(-c2ccc(-c3nc4ccccc4[nH]3)cc2)c1	100%	100%	60%
Cl.N#Cc1ccc(-c2ccc(C(=O)Nc3ccc4c(c3)CCN(C3CCC3)CC4)nc2)cc1	99%	63%	21%
Cc1cc(N[C@@H](Cc2ccccc2)C(=O)NC2CCCC2)nc(NCCOc2ccccc2)n1.O=C(O)C(F)(F)F	98%	48%	40%
CCNc1cc(C)nc(Nc2ccc(F)cc2)n1	100%	57%	1%
Cl.N#Cc1ccc(NC(=O)Nc2ccc3c(c2)CCN(C2CCC2)CC3)cc1	96%	11%	6%
O=C(Nc1ccc2c(ccn2C2CCCN(Cc3cc(F)cc(F)c3F)CC2)c1)c1ccco1 (configuration not stated)	89%	94%	7%
COc1ccc(-c2cccc(CNCc3ccc(F)cc3)c2)cc1S(=O)(=O)NCCN1CCCC1.O=C(O)C(F)(F)F	100%	16%	20%
Cl.O=c1cc(NCCCNCc2ccc(C(F)(F)F)s2)[nH]c2ccccc12	99%	68%	0%
CCCCNS(=O)(=O)c1ccc(NC(=O)c2cc([N+](=O)[O-])ccc2Cl)cc1	92%	47%	12%
O=C(NCc1ccc(Cl)c(Cl)c1)c1ccc(C2CCN(Cc3ccc4[nH]cnc4c3)CC2)cc1	100%	31%	1%
O=C(/C=C/c1ccc(Cl)c(Cl)c1)NC1CCC(CN2CCC(c3nc4cccnc4[nH]3)CC2)CC1 (configuration not stated)	100%	2%	7%
CC(=O)Nc1ccc(CNC2Cc3ccc(-c4ccc(Cl)c(Cl)c4)cc3C2)cc1 (configuration not stated)	89%	7%	49%
O=C(Nc1ccc(N2CCCN(Cc3cccc(F)c3)CC2)cc1)c1ccccc1.O=C(O)C(F)(F)F	95%	95%	25%
CCNC1=NC2=C(CC(C(C)(C)C)CC2)C2(CCC(C(C)(C)C)CC2)S1.Cl (configuration not stated)	99%	99%	40%
Clc1ccc(OCc2ccccc2)c(-c2nc(-c3nc4ccc(Cl)cc4[nH]3)cs2)c1	99%	60%	0%
COc1cc(OC)c(OC)cc1C=NN=c1cc(C)[nH]c2ccccc12	100%	95%	5%
Cl.FC(F)(F)c1cc(Nc2ccc(Oc3ccccc3)cc2)c2cc(-c3ccncc3)ccc2n1	100%	70%	0%
CCCCCC(=O)N1CCOC(CCN2CCc3c(c4ccccc4n3C)C2)(c2ccc(Cl)c(Cl)c2)C1 (configuration not stated)	95%	80%	24%
OC(CNCc1ccccc1OCc1ccccc1)c1cc(Br)cs1 (configuration not stated)	97%	88%	16%

Source: ChEMBL document CHEMBL1157539, “Thousands of chemical starting points for antimalarial lead identification” (Nature, 2010)
